Measurements published in PubChem BioAssay (NCI).
The panel holds about 83,000 compounds, 20% with a hit somewhere; the sample as a whole holds those more often.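 Cell lines were cultured in 96-well plates, exposed to a single compound concentration, and assessed for percent growth 48 hours later.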 A number with no mark means an inactive call. Activity calls are given as the source filed them. How the source made its calls: active means growth percent below 10; inactive means the rest.

System: NCI-H522 lung
Test: NCI-60 one-dose screen, 48 h (100 = growth as untreated, 0 = no growth, -100 = all killed)
Conditions: 10 µM unless noted

Compound	growth
CO[C@H]1CC(c2ccc[nH]2)=N[C@]12O[C@@H](C)C[C@@H]1CCCCCCCc3ccc([nH]3)[C@H]12	20.8%
COc1ccc2c(O)cc3c(c2c1)[C@H](CCl)CN3C(=O)c1cc2cc(NC(=O)CCN3CCOCC3)ccc2[se]1	-82.5% (active)
O=c1c(/C=C/c2c(O)ccc3ccccc23)nnc2sc(-c3cccc([N+](=O)[O-])c3)nn12	86.3%
CC1(C)CCC[C@]23C(=O)O[C@](O)(C(=O)C4=C[C@@](C)(/C=C/CCCc5ccc6ccc7cccc8ccc5c6c78)CC[C@@]42O)[C@@H]13	-62.6% (active)
CCOC(=O)CC1C(CNC(=O)NC)OC(n2cnc3c(NC(=O)Nc4ccccc4)ncnc32)C1O[Si](C)(C)C(C)(C)C (stereo not drawn)	80.2%
COc1ccc(-c2ccc(-c3ccc(C(=N)N)nc3)s2)cc1	-44.9% (active)
COc1ccc(Cn2cc3c(c2)-c2oncc2CC3)cc1	71%
O=[N+]([O-])c1ccc(Oc2cccc3c(Oc4ccc([N+](=O)[O-])cc4[N+](=O)[O-])cccc23)c([N+](=O)[O-])c1	74.6%
CCCCCN(CCCCC)CC(O)c1c(Cl)ccc2ccccc12 (stereo not drawn)	79%
Cn1cc(-c2csc(-c3cn(C)c4ccc(F)cc34)n2)c2cnccc21	-76% (active)
CNC1=C([N+](=O)[O-])C(c2ccc(OC)cc2)C(C#N)=C(c2ccc[nH]2)O1 (stereo not drawn)	92.3%
Cc1cc(C(=O)Nc2cc(Nc3ncccc3-c3ncnc4nc[nH]c34)ccc2F)cc(C(C)(C)C#N)c1	53.7%
COC(=O)CNC(=O)c1ccc(NC(=O)c2[nH]c(C)c(Cl)c2Cl)c(O[C@H]2CCNC2)c1	97.7%
FC(F)(F)c1cccc(-c2nnn(Cc3cc(-c4cccc(Cl)c4)no3)n2)c1	99.6%
O=C(Nc1ncc(Cc2ccccc2)s1)c1ccc2c(c1)OCCO2	-3.58% (active)
CCOC(=O)c1ccc2c(c1)[n+](=O)c(C(C)=O)c(C(F)(F)F)n2[O-]	-83.8% (active)
O=C(Nc1ccccc1C(F)(F)F)C1=NCCCCN1	86.8%
CCCCCC(C)(O)C(C(=O)O)c1ccccc1 (stereo not drawn)	95%
Nc1ncnc2c1N=C(c1ccc([N+](=O)[O-])cc1)CC(c1ccc3c(c1)OCO3)N2 (stereo not drawn)	84.9%
COc1cc2c(cc1OC)CC[N+](CCC[N+](C)(C)C)=C2	80.3%

Compound	growth
O=C1Nc2ccccc2/C1=C/c1cccn1CCCCCCn1c2ccccc2c(=O)c2ccccc21	66%
CCCS(=O)(=O)Nc1cccc(Nc2ncnc3cc(NC(=O)CCl)ccc23)c1Cl	-60% (active)
Cc1ccc(C23CCC(=O)N2CCc2cncn23)cc1 (stereo not drawn)	87.9%
Cc1ccc(-c2nn(CC(=O)N3CCOCC3)c(N)c2C#N)cc1	101%
COC(=O)[C@H](C)NC(=O)[C@@H]1CCCN1C(=O)CNC(=O)[C@H](C)N	96.2%
O=C1c2c(c3c4cccnc4[nH]c3c3ccc4ccccc4c23)C(=O)N1O	19.9%
C#CCOc1cccc(Nc2ncnc3c(NC(=O)CCl)cccc23)c1	-73.5% (active)
COc1ccc(CNc2c3ccccc3nc3ccccc23)cc1OC	18.2%
COc1ccc(-c2csc(NC(=O)CSc3nc(C)cc(=O)[nH]3)n2)cc1	86.7%
O=C(CNc1ncco1)Nc1ccc(S(=O)(=O)c2ccc(NC(=O)CNc3ncco3)cc2)cc1	-96.9% (active)
Cc1c2cnccc2c(C)c2c1c1cc(C(=O)O)ccc1n2C	-47.8% (active)
COc1ccc(-c2cn(Cc3ccc4c(Br)cc(Br)c(O)c4n3)nn2)cc1	58.5%
COC(=O)c1c(C(=O)OC)c2ccc3c4ncccc4ccc3n2c1C(=O)c1ccc(C)cc1	68%
O=[N+]([O-])c1ccc(N/N=C\c2cc(Cl)ccc2O)nc1	31.3%
COc1ccc(C(=O)/C=C/c2ccc(C)cc2)cc1S(N)(=O)=O	43.1%
CN1CCN(CC(=O)N(C)c2ccc(N=C(c3ccccc3)c3c(O)[nH]c4ccc([N+](=O)[O-])cc34)cc2)CC1	86.8%
C=CC(=O)NCc1cccc(Nc2ncc(Br)c(NCCCNC(=O)C3CCC3)n2)c1	-38.8% (active)
Nc1nc(N)c2c(n1)NC(c1cccc(Nc3ccnc4cc(C(F)(F)F)ccc34)c1)CC(c1ccc(Cl)cc1)=N2 (stereo not drawn)	32.6%
C=C(C[n+]1ccccc1)[C@@H]1CC[C@]2(C(=O)OC)CC[C@]3(C)[C@H](CC[C@@H]4[C@@]5(C)CCC(=O)C(C)(C)[C@@H]5CC[C@]43C)[C@@H]12	55.5%

System: A549/ATCC NSCLC
Test: as above
Conditions: 10 µM unless noted

Compound	growth
CO[C@H]1CC(c2ccc[nH]2)=N[C@]12O[C@@H](C)C[C@@H]1CCCCCCCc3ccc([nH]3)[C@H]12	11.2%
COc1ccc2c(O)cc3c(c2c1)[C@H](CCl)CN3C(=O)c1cc2cc(NC(=O)CCN3CCOCC3)ccc2[se]1	-29.5% (active)
O=c1c(/C=C/c2c(O)ccc3ccccc23)nnc2sc(-c3cccc([N+](=O)[O-])c3)nn12	45.7%
CC1(C)CCC[C@]23C(=O)O[C@](O)(C(=O)C4=C[C@@](C)(/C=C/CCCc5ccc6ccc7cccc8ccc5c6c78)CC[C@@]42O)[C@@H]13	-70.5% (active)
CCOC(=O)CC1C(CNC(=O)NC)OC(n2cnc3c(NC(=O)Nc4ccccc4)ncnc32)C1O[Si](C)(C)C(C)(C)C (stereo not drawn)	22.4%
COc1ccc(-c2ccc(-c3ccc(C(=N)N)nc3)s2)cc1	-56.7% (active)
COc1ccc(Cn2cc3c(c2)-c2oncc2CC3)cc1	52.1%
O=[N+]([O-])c1ccc(Oc2cccc3c(Oc4ccc([N+](=O)[O-])cc4[N+](=O)[O-])cccc23)c([N+](=O)[O-])c1	83%
CCCCCN(CCCCC)CC(O)c1c(Cl)ccc2ccccc12 (stereo not drawn)	67.6%
Cn1cc(-c2csc(-c3cn(C)c4ccc(F)cc34)n2)c2cnccc21	1.42% (active)
CNC1=C([N+](=O)[O-])C(c2ccc(OC)cc2)C(C#N)=C(c2ccc[nH]2)O1 (stereo not drawn)	106%
Cc1cc(C(=O)Nc2cc(Nc3ncccc3-c3ncnc4nc[nH]c34)ccc2F)cc(C(C)(C)C#N)c1	48.7%
COC(=O)CNC(=O)c1ccc(NC(=O)c2[nH]c(C)c(Cl)c2Cl)c(O[C@H]2CCNC2)c1	105%
FC(F)(F)c1cccc(-c2nnn(Cc3cc(-c4cccc(Cl)c4)no3)n2)c1	100%
O=C(Nc1ncc(Cc2ccccc2)s1)c1ccc2c(c1)OCCO2	16.6%
CCOC(=O)c1ccc2c(c1)[n+](=O)c(C(C)=O)c(C(F)(F)F)n2[O-]	19.2%
O=C(Nc1ccccc1C(F)(F)F)C1=NCCCCN1	102%
CCCCCC(C)(O)C(C(=O)O)c1ccccc1 (stereo not drawn)	99.6%
Nc1ncnc2c1N=C(c1ccc([N+](=O)[O-])cc1)CC(c1ccc3c(c1)OCO3)N2 (stereo not drawn)	96.6%
COc1cc2c(cc1OC)CC[N+](CCC[N+](C)(C)C)=C2	97.4%

Compound	growth
O=C1Nc2ccccc2/C1=C/c1cccn1CCCCCCn1c2ccccc2c(=O)c2ccccc21	87.9%
CCCS(=O)(=O)Nc1cccc(Nc2ncnc3cc(NC(=O)CCl)ccc23)c1Cl	-5.2% (active)
Cc1ccc(C23CCC(=O)N2CCc2cncn23)cc1 (stereo not drawn)	96.7%
Cc1ccc(-c2nn(CC(=O)N3CCOCC3)c(N)c2C#N)cc1	95.8%
COC(=O)[C@H](C)NC(=O)[C@@H]1CCCN1C(=O)CNC(=O)[C@H](C)N	106%
O=C1c2c(c3c4cccnc4[nH]c3c3ccc4ccccc4c23)C(=O)N1O	83.6%
C#CCOc1cccc(Nc2ncnc3c(NC(=O)CCl)cccc23)c1	47.4%
COc1ccc(CNc2c3ccccc3nc3ccccc23)cc1OC	16.3%
COc1ccc(-c2csc(NC(=O)CSc3nc(C)cc(=O)[nH]3)n2)cc1	104%
O=C(CNc1ncco1)Nc1ccc(S(=O)(=O)c2ccc(NC(=O)CNc3ncco3)cc2)cc1	6.88% (active)
Cc1c2cnccc2c(C)c2c1c1cc(C(=O)O)ccc1n2C	8.95% (active)
COc1ccc(-c2cn(Cc3ccc4c(Br)cc(Br)c(O)c4n3)nn2)cc1	98.7%
COC(=O)c1c(C(=O)OC)c2ccc3c4ncccc4ccc3n2c1C(=O)c1ccc(C)cc1	83.2%
O=[N+]([O-])c1ccc(N/N=C\c2cc(Cl)ccc2O)nc1	50.4%
COc1ccc(C(=O)/C=C/c2ccc(C)cc2)cc1S(N)(=O)=O	43.6%
CN1CCN(CC(=O)N(C)c2ccc(N=C(c3ccccc3)c3c(O)[nH]c4ccc([N+](=O)[O-])cc34)cc2)CC1	46.7%
C=CC(=O)NCc1cccc(Nc2ncc(Br)c(NCCCNC(=O)C3CCC3)n2)c1	-9.64% (active)
Nc1nc(N)c2c(n1)NC(c1cccc(Nc3ccnc4cc(C(F)(F)F)ccc34)c1)CC(c1ccc(Cl)cc1)=N2 (stereo not drawn)	40.8%
C=C(C[n+]1ccccc1)[C@@H]1CC[C@]2(C(=O)OC)CC[C@]3(C)[C@H](CC[C@@H]4[C@@]5(C)CCC(=O)C(C)(C)[C@@H]5CC[C@]43C)[C@@H]12	93.3%
